Compound activity from PubChem BioAssay.
GLS inh – qHTS for Inhibitors of Glutaminase (GLS). Glutaminase kidney isoform, mitochondrial (Homo sapiens), O94925. GLS enzymatic activity, qHTS titration. Potency, µM (doses to about 45.5 µM), without a hit: at the top dose activity change, negative = inhibition, usual class: inhibitors. hit rate 0.21% among 410,000. AID 624170, 2012; further: potency means the concentration at half of the fitted maximal effect
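Enzyme dispensed in phosphate buffer (45 mM, pH 8.2, 0.02% Tween-20), compounds pinned in, then 1 mM L-glutamine solution and the glutamate oxidase–HRP–Amplex Red mix added; fluorescence read immediately and again after 30 min at room temperature.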
VDR inh – Inhibitors of the vitamin D receptor (VDR): qHTS; Vitamin D3 receptor (Homo sapiens), P11473; VDR-SRC2-3 peptide fluorescence polarization, 2 h; Potency, µM, for the others: max response, negative = inhibition, hits mostly inhibitors; hit rate 0.93% among 400,000; further: potency means the concentration at half of the fitted maximal effect
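Fluorescence polarization assay of small-molecule disruption of VDR binding to coregulator peptide SRC2-3. Compounds and controls pin-transferred, then read after 2 h incubation at ambient room temperature.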
KAT2A inh – qHTS Assay for Inhibitors of GCN5L2 | GCN5L2 HAT assay, ThioGlo1 CoA-SH fluorescence | Potency, µM (highest dose often 58.9 µM), inactives show at the highest dose activity change, negative = inhibition, actives largely listed as inhibitors | hit rate 0.21% among 390,000 | AID 504327, 2011; further: potency means the concentration at half of the fitted maximal effect
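GCN5L2 (20 nM) in 50mM HEPES pH 7.5, 0.1mM EDTA, 0.01% Tween-20 preincubated 15 min with compounds at room temperature. Reaction started with H3(1-25) 75uM, acetyl-CoA 70uM, ThioGlo1 50uM; CoA-thiol fluorescence (Ex340/Em540) read at 0 and 20 min.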
PLK1 PBD block – qHTS for Inhibitors of PLK1-PDB (polo-like kinase 1 - polo-box domain): Primary Screen; Plk1 PBD binding of FITC phosphopeptide, fluorescence polarization; Potency, µM, without a hit: max response, negative = inhibition, most hits filed as inhibitors; hit rate 2.8% among 360,000; AID 720504, 2013; further: potency means the concentration at half of the fitted maximal effect; series mostly up to about 57 µM; nearly all actives have a fitted effect of over 65% in size
PI4K2A block – qHTS for small molecular inhibitors of PI4K2A | activity change, negative = inhibition, % at 76.9 µM | AID 1346378, 2018 | hit rate 0.13% among 420,000 | Phosphatidylinositol 4-kinase type 2-alpha (Homo sapiens), Q9BTU6 | purified PI4K2A, ADP-Glo luminescence, 1 h; hits give low values; in the data active means activity change below about -50%; inconclusive means mostly about -30% to -49%;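 further: -100% = wells without enzyme as full effect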
Target sequence (Q9BTU6 whole entry, looked up): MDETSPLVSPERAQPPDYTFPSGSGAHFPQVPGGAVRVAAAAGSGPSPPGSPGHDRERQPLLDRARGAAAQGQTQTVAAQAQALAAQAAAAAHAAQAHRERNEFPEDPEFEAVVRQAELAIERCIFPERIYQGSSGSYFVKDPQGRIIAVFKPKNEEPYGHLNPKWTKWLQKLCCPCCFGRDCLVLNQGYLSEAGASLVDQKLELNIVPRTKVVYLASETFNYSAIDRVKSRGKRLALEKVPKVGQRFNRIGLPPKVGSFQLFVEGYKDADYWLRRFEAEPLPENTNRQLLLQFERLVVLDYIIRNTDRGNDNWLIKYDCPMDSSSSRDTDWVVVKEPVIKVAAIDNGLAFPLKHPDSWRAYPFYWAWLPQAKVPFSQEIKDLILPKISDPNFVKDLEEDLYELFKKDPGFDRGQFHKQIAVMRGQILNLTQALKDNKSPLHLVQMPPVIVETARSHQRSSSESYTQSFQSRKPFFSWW
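PI4K2A activity was measured by ADP-Glo luminescence: enzyme (4 ug/mL stock) and phosphatidylinositol (1.2 mM stock) in Tris pH 7.5/MgCl2/EGTA/Triton X-100 buffer were reacted with ATP (300 microM stock) for one hour at ambient temperature.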
Active calls of the source: *; ? = inconclusive; nt = no result shown; ! = not confirmed by another sample. An excerpt weighted towards active compounds, which were near 3.1% of everything screened. Unless noted, the call rests on the fitted dose curve; in most records, active means well fitted curve in the direction sought with a large enough effect; inconclusive means small, poorly fitted or top-dose-only effect, or another doubt; inactive means no such curve, though single readings can be large; an effect the other way counts as inactive or inconclusive. Unless noted, on the % scale 0 is the no-effect control and ±100 the full control effect.

SMILES	GLS inh	VDR inh	KAT2A inh	PLK1 PBD block	PI4K2A block
CCc1nc2ccc(C(=O)N3CCN(c4cccc(C)c4C)CC3)cc2nc1CC	6.3µM*!	?	-11%	27µM*	0
CCCn1nc([N+](=O)[O-])c(C(C#N)c2nc3ccccc3s2)c(Cl)c1=O (stereo unspecified)	29%	?	-5%	24µM*	-22
C#CC[N+]1(CC#Cc2ccccc2)CCCC1	-4%	-9%	-1%	-9%	3
CN(C)c1ccc(NC(=O)CCSc2nc(-c3ccco3)cc(C(F)(F)F)n2)cc1	7%	-17%	4%	nt	1
Oc1ccc2ccccc2c1/C=N/c1nc2c(s1)CCCC2	-5%	4%	-2%	13µM*	-3
Cc1csc(NC(=O)c2ccc(COc3ccccc3F)o2)n1	nt	nt	nt	nt	0
CCCCC[C@@H]1C=C(C(=O)O)[C@H](c2ccc(Cl)c(Cl)c2)N1S(=O)(=O)c1ccc(C)cc1	2%	?	?	27µM*	-1
Cc1cc(N)n2nc(-c3ccccc3)cc2n1	-3%	-12%	-2%	2%	-54*
CCOC(=O)c1c(C)[nH]c(/C(C)=N/O)c1C	18%	15%	0%	-8%	-2
Cc1cc(/C=C2\C(=N)N3N=C(C(C)C)SC3=NC2=O)c(C)n1Cc1ccccc1	11%	-1%	-8%	-4%	6
Cc1cccc(C)c1N(CCCc1cccnc1)C(=O)[C@@H](C)N	-1%	nt	nt	nt	nt
CC(C)c1nnc(SCC(=O)NCCC2=CCCCC2)n1N	4%	89µM*	4%	11µM*	-8
O=C(O)[C@H]1CCCN1	nt	3%	8%	nt	nt
CCOC(=O)c1sc(=S)n(-c2ccccc2OC)c1N	-11%	-29%	-6%	21µM*	-8
Cc1cccc2c(N=O)c(O)[nH]c12	?	?	2%	3.8µM*	5
O=C(NCc1ccco1)c1cc(-c2cccs2)on1	4%	2%	-8%	-4%	1
COc1ccc(-c2nc3ccccc3s2)cc1O	58%	-3%	-9%	24µM*	-25
CCOC(=O)[C@]12CCCCC/C=C\1N(Cc1ccc(OC)cc1)C(=O)[C@H]2CC(=O)N1CCCC1	nt	nt	nt	nt	1
O=C(c1ccc(N2C(=O)C3CC=C(Cl)CC3C2=O)cc1)N1CCCCC1 (stereo unspecified)	1%	4%	-18%	-1%	-3
CCC(=O)N1CCc2cc(S(=O)(=O)NC(Cc3ccccc3)C(=O)Nc3ccc(C)cc3)ccc21 (stereo unspecified)	-1%	-13%	-4%	nt	2
Cc1ccc2c(c1)C(=O)C(=O)N2c1ccc(Cl)cc1	8%	-7%	3%	-1%	0
COc1cc(N=Nc2ccc(Br)cc2)cc(C=O)c1O	4%	nt	nt	27µM*	-2
CCOC1=C2[C@H](c3ccc(CC)cc3)N(S(=O)(=O)c3ccc(C)cc3)C[C@H]2C(C#N)(C#N)C(C#N)(C#N)C1	?	nt	nt	17µM*	-4
COc1ccc(OC)c(NC(=O)c2cc(C3CC3)nc3c2c(C)nn3-c2ccc(C)cc2)c1	-17%	8%	-13%	nt	0
O=S(=O)(c1ccccc1)N(F)S(=O)(=O)c1ccccc1	2%	-26%	-19%	27µM*	-3
SMILES	GLS inh	VDR inh	KAT2A inh	PLK1 PBD block	PI4K2A block
CCC[C@H]1[C@@H](NC(=O)C#Cc2ccccc2)CC[C@@]23CCCN2C(=O)CCC[C@@H]13	nt	nt	nt	nt	-2
CCOC(=O)c1c(S(=O)(=O)Nc2ccc(C)cn2)c(C)n(C)c1C	19%	?	-16%	21µM*	6
O=C(CCOc1ccccc1)N1CCN(c2ccc(O)cc2)CC1	11µM*	5%	-4%	2%	-20
Cc1ccc(NC(=O)CCl)c(C)c1	8%	-8%	-1%	-8%	-3
NC(=O)N[C@@H](CCC(=O)O)C(=O)O	nt	nt	nt	nt	-1
CC(C)=CCC1C(=O)N(c2ccccc2)N(c2ccccc2)C1=O	43%	25µM*	31%	nt	-2
CCOC(=O)CSc1n[nH]c(-c2ccco2)n1	6%	-26%	-1%	30µM*	1
COc1ccc(OCc2ccc(-c3nc(C#N)c(N4CCC(C)CC4)o3)o2)cc1	-4%	14%	-7%	nt	1
COc1ccc2[nH]c(C)c(CCN3C(=O)C4CC=CCC4C3=O)c2c1 (stereo unspecified)	17%	?	-5%	21µM*	0
Cc1ccc(/C=C/C(=O)N2CC(=O)Nc3ccccc32)o1	-10%	-10%	22µM*	-19%	4
COc1ccc(CNC(=O)[C@H](C)NC(=O)C2CC(=O)N(c3ccc(OC)cc3)C2)cc1 (stereo partly specified)	7%	?	2%	27µM*	7
COc1cccc(C=Nc2cc(C(C)C)c(O)cc2C)c1O	41%	50µM*	nt	-22%	-2
O=S(=O)(c1ccccc1Br)N1CCN(c2nc(-c3ccccc3)nc3ccccc23)CC1	nt	-4%	nt	nt	nt
COC(=O)c1sc(-c2ccc(C(C)(C)C)cc2)cc1NC(=O)c1ccccc1C(=O)O	-4%	?	?	21µM*	-3
CC(C)(C)c1ccc(-n2nc(C(N)=O)c(O)cc2=O)cc1	?	?	-4%	4.7µM*	-1
CCOC(=O)N1CCC(N2CCN(Cc3ccc(C)o3)C(CCO)C2)CC1 (stereo unspecified)	2%	-27%	-1%	15µM*	6
O=C(NC1CCCCN(Cc2ccc(Cl)cc2)C1=O)c1cccc(F)c1 (stereo unspecified)	nt	nt	nt	nt	-1
Cc1ccc(-n2c(-c3ccco3)n[nH]c2=S)cc1	-10%	-15%	-1%	-7%	3
O=C1NN(c2ccccc2)C(=O)/C1=C/c1ccc(Sc2cccc3ccccc23)o1	-23%	?	0%	12µM*	-5
COC(=O)Cn1c(C)nc2ccccc21	0%	3%	-4%	-2%	-5
C[C@@H]1CN([C@H](C)CO)C(=O)c2cc(NC(=O)Nc3ccccc3)ccc2O[C@@H](C)CCCCO[C@H]1CN(C)S(=O)(=O)c1ccc(F)cc1	nt	nt	nt	nt	3
O=C1CCCCCN1Cc1ccccc1	-18%	-16%	-27%	30µM*	-4
Cc1nc(-c2ccc(NC(=O)/C=C\C(=O)O)cc2)cs1	0%	-4%	-1%	21µM*	2
O=c1c(C(c2c(O)nc3n(c2=O)CCS3)c2cccc3ccccc23)c(O)nc2n1CCS2	31%	?	-15%	30µM*	-16
CCOC(=O)c1c(C)[nH]c(C(=O)CSc2ccccc2)c1C	-8%	14%	-2%	-8%	-8
COc1ccc(C(=O)Nc2cc(C(=O)c3ccccc3)c(C)oc2=O)cc1	6%	32µM*	-4%	-14%	4
